TRPML1 blocker – human mucolipin-1 channel inhibition; Q9GZU1; TRPML1-inducible cells, Ca2+ dye fluorescence, FDSS; hits give low values; inhibition of EC80 agonist-evoked calcium signal; activity change, negative = inhibition, % (no concentration beside the values); actives 0.02% (n = 390,000); AID 624415; in the data active means activity change below about -50%; inconclusive means between about -30% and that limit;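 further: stimulus is agonist 54-4 at its EC80 concentration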
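TRPML1-DL cells, Tet-induced overnight (~16 h, 37 °C) at 1,500 cells/well, were loaded with Ca8 no-wash dye plus quencher for 45-90 min at room temperature. Compounds were pinned during FDSS kinetic reading; agonist 54-4 at EC80 (4 uM final) then added.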
TRPV1 potentiator – human TRPV1 potentiation; potentiation, % at 8.33 µM; TRPV1-expressing cells, Fluo-8 calcium influx, capsaicin EC20 potentiation; actives 0.02% (n = 320,000); in the data active means potentiation above about 80%; inconclusive means between about 30% and that limit
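TRPV1-expressing cells were cultured overnight at 35.5C and loaded with Fluo-8 calcium dye for 40 to 90 min at room temperature. After a 10 s baseline, compound was added and calcium influx was read kinetically for 3 min (ex 480/em 520 nm).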
TRPV1 ag – human TRPV1 agonism; activation, % at 8.33 µM; TRPV1-expressing cells, Fluo-8 calcium influx, agonist mode; actives 0.19% (n = 320,000); in the data active means activation above about 80%; inconclusive means between about 30% and that limit
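Cells expressing TRPV1 were dye-loaded with Fluo-8 and read kinetically: 10 s baseline, 3 min after compound (agonist portion), then 2 min after EC20 capsaicin (allosteric enhancer portion). Calcium-bound dye fluorescence at 480/520 nm.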
USP1 inh – inhibitors of human USP1/UAF1 deubiquitinase. O94782. recombinant USP1/UAF1, Ub-Rhodamine cleavage fluorescence. Potency, µM (titrated, usually from 57.1 µM), hits mostly inhibitors. actives 0.23% (n = 390,000). AID 743255; active means well fitted inhibition curve with a large enough effect; inconclusive means small, poorly fitted or top-dose-only effect; inactive means no such curve, though single readings can be large or run the other way; further: nearly all actives have a fitted effect of over 60% in size
Target sequence (O94782 whole entry, looked up): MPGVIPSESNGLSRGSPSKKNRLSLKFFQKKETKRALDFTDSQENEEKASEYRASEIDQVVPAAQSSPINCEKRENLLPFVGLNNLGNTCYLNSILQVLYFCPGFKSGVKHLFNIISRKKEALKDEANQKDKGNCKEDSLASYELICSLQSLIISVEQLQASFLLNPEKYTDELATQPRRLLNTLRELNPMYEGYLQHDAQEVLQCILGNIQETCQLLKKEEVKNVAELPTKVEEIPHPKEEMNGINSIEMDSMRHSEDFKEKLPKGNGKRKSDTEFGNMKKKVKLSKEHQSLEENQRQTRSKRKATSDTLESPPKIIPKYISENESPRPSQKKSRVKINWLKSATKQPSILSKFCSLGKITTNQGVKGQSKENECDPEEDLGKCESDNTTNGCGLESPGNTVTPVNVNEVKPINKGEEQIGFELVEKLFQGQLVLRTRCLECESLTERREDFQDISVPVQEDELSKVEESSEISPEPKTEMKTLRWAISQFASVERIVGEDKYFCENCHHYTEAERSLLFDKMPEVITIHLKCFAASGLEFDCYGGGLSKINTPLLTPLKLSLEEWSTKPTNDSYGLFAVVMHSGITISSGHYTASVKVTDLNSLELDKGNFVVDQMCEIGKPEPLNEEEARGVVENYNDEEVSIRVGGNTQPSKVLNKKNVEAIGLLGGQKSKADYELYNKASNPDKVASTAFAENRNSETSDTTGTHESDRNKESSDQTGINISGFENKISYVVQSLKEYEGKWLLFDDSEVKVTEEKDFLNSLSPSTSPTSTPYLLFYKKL
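USP1/UAF1 complex (1 nM) preincubated 15 min at room temperature with compound, then Ub-Rho substrate (150 nM final) added. Kinetic fluorescence at 480/540 nm over 6 reads at 60 s intervals; 50 mM HEPES pH 7.8, 0.5 mM EDTA, 0.1 mg/ml BSA, 1 mM TCEP, 0.01% Tween-20.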
TRPML1 agonist – activates the human TRPML1 channel; AID 624414; TRPML1-expressing cells, Ca2+ dye fluorescence, FDSS; Q9GZU1; activation, % (no concentration beside the values); actives 0.12% (n = 410,000); in the data active means activation above about 50%; inconclusive means mostly about 30% to 49%
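Tet-induced TRPML1-DL cells, 1,500 per well, cultured overnight, were loaded with a no-wash Ca2+ dye for 45–90 min. Calcium fluorescence was recorded on the FDSS for 110 s after compound addition, before the EC80 agonist (4 uM 54-4) was added.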
Hits are given with their value; - = inactive; ? = inconclusive; . = not tested or not shown. This is a sample that favours compounds with a hit; in the whole collection about 0.4% have one here.

SMILES	TRPML1 blocker	TRPV1 potentiator	TRPV1 ag	USP1 inh	TRPML1 agonist
Cc1cccc(NC(=O)c2sc3nc(-c4cc5ccc(O)cc5oc4=O)[nH]c(=O)c3c2C)c1	?	.	.	-	112.4
COC(=O)CCC(=O)OC1(C)C(=O)C2=CN(c3ccc(OC)cc3)C(c3ccc(OC)cc3)=CC2=C(Br)C1=O (stereo not given)	-	.	.	?	-
O=C(c1ccccc1)c1c2c(cc3sc4ccccc4[n+]13)-c1cccc3cccc-2c13	-	-	?	?	54
O=S(=O)(c1ccccc1)N1CCN(Cc2ccccc2)c2ccccc21	-	.	.	-	-
COC(=O)CCC(=O)OC1(C)C(=O)C2=CN(C3CCCC3)C(c3ccc(OC)cc3)=CC2=C(Br)C1=O (stereo not given)	-	-	-	25.1µM	-
COC(=O)C1=C(C)N(Cc2ccccc2)C(=S)N[C@H]1c1ccccc1	-	?	-	?	64.6
CCC(CO)Oc1cc(NC(=O)c2ccc(OC)cc2)c2ncn(C(C)C)c2c1 (stereo not given)	-57.4	.	.	-	-
Cn1c(=O)c(Nc2ccc(Cl)cc2)c2c3c(cccc31)C(=O)c1ccccc1-2	-	-	-	10µM	?
CCOc1ccc(C(C)NC(=S)NCc2ccc(F)cc2)cc1 (stereo not given)	-	-	86	?	-
COc1ccc(CCNC(=O)CCCOc2cccc(C)c2C)cc1OC	-	-	83	-	-
COCCN1C=C2C(=O)C(C)(OC(=O)CCC(=O)OC)C(=O)C(Br)=C2C=C1c1ccc(OC)cc1 (stereo not given)	-	.	.	25.1µM	-
COc1ccccc1C(O)c1nccn1Cc1ccccc1 (stereo not given)	.	.	.	.	-
N#Cc1c(N)n(Cc2ccccc2)c(=O)c2cc([N+](=O)[O-])ccc12	-	-	-	-	-
Cc1ccc(NC(=O)NCCCN2CCCC2=O)cc1Cl	-	-	-	-	-
COC(=O)CN1C(=S)N(c2ccc(OC)cc2)C(=O)/C1=C/c1ccc(OC)cc1	-	-	-	-	-
CCCCCN1CC(=O)N2Cc3[nH]c4ccccc4c3C[C@H]2C1=O	-	-	-	-	-
CC1(C)CC(=O)C2=C(C1)OC(=O)CC2c1cccs1 (stereo not given)	?	-	-	-	-
CCN1CCN(CCCN(Cc2ccco2)C(=S)Nc2ccccc2Cl)CC1	-	128	-	-	-
CCCCNC(=O)Cn1nc(Cc2ccncc2)c2ccccc2c1=O	-	-	-	-	-
Cc1c(Cl)ccc2sc(NC(=O)c3ccco3)nc12	-	-	89.5	-	-
Cc1c(C(=O)Nc2ccc3nc(N4CCOCC4)sc3c2)oc2ccccc12	-	-	-	-	55
COc1ccc(CC(=O)Nc2oc(-c3ccccc3)c(-c3ccccc3)c2C#N)cc1OC	-	-	84.1	-	-
N#C/C(=C\c1ccccc1C(=O)O)c1nc2ccccc2[nH]1	-	-	-	-	-
O=C(Nc1nnc(C2CCCCC2)s1)c1ccc(Br)s1	-	-	80	-	-
O=C(OCc1ccccc1)N1CCC2CC1c1cc(-c3ccc(F)cc3)ccc12 (stereo not given)	-	.	.	-	-
SMILES	TRPML1 blocker	TRPV1 potentiator	TRPV1 ag	USP1 inh	TRPML1 agonist
CC(C)Cc1nn2c(=O)cc(COC(=O)c3ccc(NC(=O)c4cccs4)cc3)nc2s1	-67.9	.	.	-	-
O=C(NCc1cccnc1)C1CCN(C(=O)c2ccc(Cl)cc2Cl)CC1	-	-	-	-	-
CC1(C)Cc2c(C#N)c(N)n(-c3ccccc3)c(=S)c2CO1	-	-	-	-	-
O=C1C=C(Nc2cccnc2)c2ccccc2C1=O	-	.	.	14µM	-
Cc1nnc(Sc2cc(NCCCO)c([N+](=O)[O-])c3nonc23)s1	-	-	-	14µM	-
O=C(NCc1cccnc1)C1CCC(c2ccc(Cl)cc2)CC1 (stereo not given)	-	-	115	-	-
CN1CC=C2C(C#N)=C(N)C(C#N)(C#N)[C@H](c3cccs3)[C@H]2C1	-	-	-	?	-
C=CCn1c(C)nc2c(cnn2-c2ccccc2)c1=O	-	-	-	-	-
CCCCn1c(=O)[nH]c2nc3cc(NC(C)=O)ccc3nc2c1=O	-	-	-	-	-
O=C1c2ccccc2C(=O)C12OC2c1ccc(Cl)cc1Cl (stereo not given)	-	-	-	-	-
COc1ccc(-c2c/c(=N\c3nc(-c4ccccc4)c(C)s3)c3ccccc3o2)cc1O	-	-	-	-	-
CCOC(=O)[C@H]1[C@H]2COc3ccccc3[C@@H]2N2C(=O)c3cc(OC)ccc3NC(=O)[C@@]12C	-	-	?	-	-
COC(=O)CN1C(=S)N(c2ccc(OC)cc2)C(=O)/C1=C/c1ccc(N2CCOCC2)cc1	-	-	-	28µM	-
CN(C)c1ccc(NC(=O)c2cccc([N+](=O)[O-])c2)c2ccccc12	-	-	83.0	-	-
CCn1c(SCC(=O)NC(=O)NC(C)(C)C)nc2ccccc21	-	-	-	-	-
CC(=O)c1cccc(NC(=O)/C=C/c2ccc([N+](=O)[O-])s2)c1	-	-	84	-	-
CN(C)c1ccc(/C=C(\C#N)C(=O)c2ccccc2)cc1	?	-	83.7	14.1µM	71.8
O=C(CNc1cccc(C(F)(F)F)c1)N/N=C/c1cccc(Br)c1	-	-	-	-	-
O=C(NCC(c1ccco1)N1CCCC1)c1cn(Cc2ccccc2)nc1-c1ccccc1 (stereo not given)	-	-	-	-	-
O=C(/C=C/c1ccc(O)cc1)c1ccccc1	-	-	?	-	-
NC(=O)c1ccc(OCC(F)(F)C(F)(F)C(F)(F)C(F)(F)C(F)(F)C(F)F)cc1	-	-	-	-	-
Cc1ccc(-n2nnnc2C(=Cc2ccc(N(C)C)cc2)c2nnnn2-c2ccc(C)cc2)cc1	-	-	-	22.4µM	-
COc1ccc(CN2C(=O)c3cccnc3C2=O)cc1S(=O)(=O)N1CC(C)Oc2ccccc21 (stereo not given)	-	-	-	-	-
Cc1nc(NC(=O)COC(=O)/C=C/c2ccco2)c(Cl)cc1Cl	-	-	-	-	-
CCOC(=O)/C(=C/C=C1\Sc2cc(C)c(C)cc2N1CC)C(C)=O	-	-	105.7	25.1µM	89.8
SMILES	TRPML1 blocker	TRPV1 potentiator	TRPV1 ag	USP1 inh	TRPML1 agonist
COC(=O)c1ccc(Cl)cc1N(Cc1c(F)cccc1Cl)S(C)(=O)=O	-	-	-	-	107.9
O=C(CCCOc1ccc(Cl)cc1Cl)Nc1ccncc1	-	-	80	-	-
Cc1nc2ccccc2cc1OCc1ccccc1	-	-	?	-	-
Cc1ccc(C(c2cccc(Br)c2)c2c(C)[nH]c3ccccc23)s1 (stereo not given)	-	.	.	-	-
COc1ccc(C=C(C#N)C(=O)c2ccccc2)cc1	.	.	.	.	-
CCN(CC)C(=O)C1=C(C)N(CCCOC)C(=O)C(CC(=O)NCc2cccc3ccccc23)C1 (stereo not given)	-	.	.	-	-
CCOC(=O)/C(=C\c1ccc(N2CCC(c3ccccc3)=N2)cc1)C(C)=O	-	.	.	28.2µM	?
COc1ccc(Nc2nc(NCc3ccco3)nc(N3CCOCC3)n2)cc1	-	-	86	-	-
